# Test results from ChEMBL document CHEMBL3988442, “University of Dundee, Small-Polar-MMV Screening Library” (2021).
# The whole screen tested about 66,000 compounds, of which about 960 (1.5%) showed an effect of 50% or more. Many of the other results were omitted from the sample, so strong results are more common in it than they were.
# Test system: Trypanosoma brucei
# Experiment: Trypanosoma brucei 72 hour study
# Type: functional, organism-based
# Set-up: scale not given: in the data most compounds retested in dose-response had high values
compound,measurement,setting,value
COc1cccc(CN2C[C@H]3CCNCC[C@H]3S2(=O)=O)c1,Percent Effect,"30.3 µM, […]",-73.82%
CN(C)C(=O)CN1C(=O)CCC12CCN(Cc1cccs1)CC2.O=C(O)C(F)(F)F,Percent Effect,"30.3 µM, […]",-53.05%
CNc1oc(-c2ccc(S(=O)(=O)N(C)C)o2)nc1C#N,Percent Effect,"30 µM, 30.03 µM",-28.85%
CC(C)SCC(=O)NCc1cc2n(n1)CCCN(C1CCCCC1)C2,Percent Effect,"30 µM, 30.03 µM",-6.203%
CCc1nnc2n1CCN(C(=O)CCOc1ccc(C)cc1C)C2,Percent Effect,"30 µM, 30.03 µM",-30.52%
Cc1oc(-c2cc(F)cc(F)c2)nc1CN1C[C@@H](C)NC[C@@H]1C,Percent Effect,"30.3 µM, […]",16.81%
Cc1nn(C)c2ncnc(N3CCC(O)(CN4CCCC4)CC3)c12,Percent Effect,"30 µM, 30.03 µM",57.4%
Cc1cnc(N2CCc3c(CN(C)Cc4ccco4)cncc3C2)nc1,Percent Effect,"30.3 µM, […]",5.943%
CCN1CCC(NC(=O)CN2CCc3c(ncn3C3CC3)C2)CC1,Percent Effect,10 µM,-42.18%
Cc1cnc(C(=O)N2CCC3(CCN(Cc4ccccn4)C3=O)C2)cn1.O=C(O)C(F)(F)F (stereo unspecified),Percent Effect,"30 µM, 30.03 µM",-17.07%
Cc1ccccc1-n1cc(-c2ccnc(N3CCCC(O)C3)n2)cn1 (stereo unspecified),Percent Effect,"30.3 µM, […]",12.09%
Cc1ccccc1-n1cc(-c2ccnc(N3CCCC(CN)C3)n2)cn1 (stereo unspecified),Percent Effect,"30.3 µM, […]",46.15%
COC[C@H]1CCCN1c1nccc(-c2cnn(-c3ccccc3C)c2)n1,Percent Effect,"30.3 µM, […]",99.85%
Cl.c1cc(CNCc2ccc(-n3cncn3)nc2)cc(OC2CCCC2)c1,Percent Effect,"30.3 µM, […]",-105%
O=C(N1CCOCC1)N1CCN(c2ccnc3ccsc23)CC1,Percent Effect,"30.3 µM, […]",-32.02%
Cc1ccc(C(=O)N2CCN(c3ccnc4ccsc34)CC2)o1,Percent Effect,"30.3 µM, […]",99.86%
O=C(c1cnccn1)N1CCN(c2ccnc3ccsc23)CC1,Percent Effect,"30.3 µM, […]",-26.37%
CN(C)Cc1nn(C)c2c1CN(C(=O)c1cccc(C#N)c1)C2,Percent Effect,"30.3 µM, […]",-11.38%
Cc1cc(C)cc(CNc2ccc(C(=O)NC(C)CO)cc2)c1 (stereo unspecified),Percent Effect,"30.3 µM, […]",34.18%
CC(CO)NC(=O)c1ccc(NCc2ccc(F)c(F)c2)cc1 (stereo unspecified),Percent Effect,"30.3 µM, […]",74.6%
CC(CO)NC(=O)c1ccc(NCc2ccccc2)cc1 (stereo unspecified),Percent Effect,"30.3 µM, […]",11.13%
CCn1cc(N2Cc3nc(N4CCC(O)CC4)ncc3C2=O)cn1,Percent Effect,"30.3 µM, […]",-24.87%
O=C(Nc1cnn(CC(=O)N2CCCCO2)c1)c1ccsc1,Percent Effect,"30 µM, 30.03 µM",102%
O=C(Nc1cnn(CC(=O)N2CCCCO2)c1)c1ccccn1,Percent Effect,"30 µM, 30.03 µM",-63.86%
O=C(Nc1cnn(CC(=O)N2CCCO2)c1)c1ccccc1,Percent Effect,"30 µM, 30.03 µM",-24.18%
Cc1ccc(C(=O)N(C)Cc2cc(Br)cs2)cn1,Percent Effect,"30 µM, 30.03 µM",-13.9%
Clc1ccc2cccnc2c1CN1CCCC1Cn1cncn1 (stereo unspecified),Percent Effect,"30 µM, 30.03 µM",3.447%
c1ncn(CC2CCCN(Cc3csc(-c4ccsc4)n3)C2)n1 (stereo unspecified),Percent Effect,"30.3 µM, […]",-1.362%
c1cnc(-c2nc(CN3CCCC(Cn4cncn4)C3)cs2)nc1 (stereo unspecified),Percent Effect,"30 µM, 30.03 µM",8.258%
Clc1ccc2cccnc2c1CN1CCCC(Cn2cncn2)C1 (stereo unspecified),Percent Effect,"30 µM, 30.03 µM",98.3%
c1ccc(-c2nc(CN3CCCC(Cn4cncn4)C3)cs2)cc1 (stereo unspecified),Percent Effect,"30.3 µM, […]",51.63%
Clc1ccc(CN2CCCC(Cn3cncn3)C2)c2ncccc12 (stereo unspecified),Percent Effect,"30 µM, 30.03 µM",-24.17%
CO[C@@H]1CCN(C(=O)Cc2ccc(F)cc2)[C@@H]1Cc1cccnc1.O=C(O)C(F)(F)F,Percent Effect,"30.3 µM, […]",-10.6%
COCCN1CC[C@H]2CN(Cc3ccc(C)s3)C[C@@H]2C1=O.O=C(O)C(F)(F)F,Percent Effect,"30.3 µM, […]",-7.411%
CO[C@H]1CN(Cc2nc3ccccc3n2C)CC[C@@]12CCCO2,Percent Effect,"30.3 µM, […]",5.707%
CO[C@H]1CN(Cc2ccccc2F)C[C@@]12CCCO2,Percent Effect,"30.3 µM, […]",-11.54%
CO[C@H]1CN(Cc2nc3ccccc3n2C)C[C@@]12CCCO2,Percent Effect,"30.3 µM, […]",99.68%
O=C(O)C(F)(F)F.O=C(O)C(F)(F)F.O=C(c1ccnnc1)N1CCN(Cc2ccncc2)c2ncccc2C1,Percent Effect,"30.3 µM, […]",-2.542%
Cc1nc(Nc2nccs2)cc(C2CCCN2C2CCOCC2)n1 (stereo unspecified),Percent Effect,"30.3 µM, […]",18.07%
Cc1nc(Nc2ncc(C)s2)cc(C2CCCN2S(C)(=O)=O)n1 (stereo unspecified),Percent Effect,"30.3 µM, […]",-10.42%
Cc1nc(Nc2nccs2)cc(C2CCCN2)n1.Cl (stereo unspecified),Percent Effect,"30.3 µM, […]",99.83%
Cc1nc(Nc2nnc(C)s2)cc(C2CCCN2)n1.Cl (stereo unspecified),Percent Effect,"30.3 µM, […]",-18.52%
Cc1nc(Nc2ncc(C)s2)cc(C2CCCN2)n1.Cl (stereo unspecified),Percent Effect,"30.3 µM, […]",99.89%
Cc1nc(Nc2nncs2)cc(C2CCCN2)n1.Cl (stereo unspecified),Percent Effect,"30.3 µM, […]",-19.68%
COc1ccc(NC(=O)CCNc2ncccn2)cn1,Percent Effect,"30 µM, 30.03 µM",-26.87%
CCn1cc(CN2C[C@@H]3CCCN3C[C@@H]2CCSC)cn1.O=C(O)CC(O)(CC(=O)O)C(=O)O,Percent Effect,"30.3 µM, […]",8.457%
O=C(NCC1CCOCC1)[C@@H]1C[C@@H]2[C@@H](CCN2Cc2nccs2)O1.O=C(O)C(F)(F)F,Percent Effect,"30.3 µM, […]",-69.82%
Cc1cc(C[C@@H]2COC[C@H]2NCc2ccc(C(F)(F)F)cc2)on1.O=C(O)CC(O)(CC(=O)O)C(=O)O,Percent Effect,"30.3 µM, […]",8.396%
O=C(Cc1ccccn1)N1C[C@H](OCc2cccnc2)[C@H]2COC[C@H]21.O=C(O)C(F)(F)F.O=C(O)C(F)(F)F,Percent Effect,"30.3 µM, […]",-31.71%
O=C(C1CC1)N1Cc2[nH]nc(COCc3cccnc3)c2C1.O=C(O)C(F)(F)F.O=C(O)C(F)(F)F,Percent Effect,"30.3 µM, […]",-50.32%
COCCN(C)C[C@@H]1CN(Cc2ccnc3ccccc23)C[C@@H]1CO,Percent Effect,"30 µM, 30.03 µM",-38.21%
COCCN(C)C[C@@H]1CN(c2cc(C)nc3ccccc23)C[C@@H]1CO,Percent Effect,"30 µM, 30.03 µM",99.51%
COCCN(C)C[C@@H]1CN(c2nc(C)cc(C)n2)C[C@@H]1CO,Percent Effect,"30 µM, 30.03 µM",-45.82%
COCCNc1cc(-c2cccc(C(=O)O)c2C)c2cc[nH]c2n1,Percent Effect,"30 µM, 30.03 µM",-15.23%
COCC(=O)N1CC[C@H]2C[C@H](C)O[C@@H]2C1,Percent Effect,"30 µM, 30.03 µM",19.11%
COCC(=O)N1CC[C@@H]2O[C@@H](C)C[C@H]2C1,Percent Effect,"30.3 µM, […]",51.97%
COCC(=O)N1CC[C@H]2O[C@@H](C)C[C@H]2C1,Percent Effect,"30.3 µM, […]",-22.84%
O=C(O)C(F)(F)F.c1cnc(NCc2nnn3c2CN(Cc2cccs2)CCC3)nc1,Percent Effect,"30 µM, 30.03 µM",-17.42%
Cc1occc1C(=O)N1CCC2(CCN(C(=O)c3cccnc3)C2)CC1.O=C(O)C(F)(F)F,Percent Effect,"30.3 µM, […]",-37.63%
Cc1ccc(Oc2c(F)cccc2OC[C@@H](N)CC(C)C)cc1,Percent Effect,"30.3 µM, […]",99.61%
CC(CNS(N)(=O)=O)Oc1cccc(Cl)c1 (stereo unspecified),Percent Effect,"30 µM, 30.03 µM",-29.05%
CNCc1cc(F)ccc1Oc1ccc(Cl)cc1,Percent Effect,"30.3 µM, […]",-18.58%
CC(CNS(C)(=O)=O)Oc1cccc(Cl)c1 (stereo unspecified),Percent Effect,"30 µM, 30.03 µM",-19.79%
NCc1ccc(Oc2cccc(Cl)c2Cl)cc1,Percent Effect,"30 µM, 30.03 µM",-54.14%
CCOc1ccccc1C(N)CC(C)C (stereo unspecified),Percent Effect,"30 µM, 30.03 µM",-21.09%
CC(C)C[C@H](N)COc1cccc(F)c1Oc1ccc(Cl)cc1,Percent Effect,"30.3 µM, […]",100.5%
CC(C)COc1ccccc1C(N)CC(C)C (stereo unspecified),Percent Effect,"30 µM, 30.03 µM",-18.48%
CC(C)C[C@H](N)COc1cccc(F)c1Oc1cccc(Cl)c1,Percent Effect,"30.3 µM, […]",99.87%
COc1ccccc1C(N)CC(C)C (stereo unspecified),Percent Effect,"30 µM, 30.03 µM",-12.31%
CCCOc1ccccc1C(N)CC(C)C (stereo unspecified),Percent Effect,"30 µM, 30.03 µM",-40.73%
CC(C)C[C@H](N)COc1cccc(F)c1Oc1ccccc1,Percent Effect,"30.3 µM, […]",100.2%
Cc1ccc(NC2CCN(C(=O)CCc3ccncc3)CC2)nn1,Percent Effect,"30.3 µM, […]",5.448%
same,Percent Effect,"10 mM, 10 mM as filed; unlikely as a test dose",-59.85%
CC(CNCc1ccc2c(c1)n(C)c(=O)n2C)Oc1ccccn1.Cl (stereo unspecified),Percent Effect,"30 µM, 30.03 µM",-26.55%
CCn1nc(C)c2ccn(CC(=O)NC3CC3)c(=O)c21,Percent Effect,"30 µM, 30.03 µM",-19.49%
c1ccc(-c2nc(CNCCn3cccn3)cs2)nc1,Percent Effect,"30.3 µM, […]",-32.04%
CCn1ncc(CN2CCCC(n3c(=O)oc4ccccc43)C2)c1C.Cl (stereo unspecified),Percent Effect,"30.3 µM, […]",17.06%
CCc1ccc(C(=O)Nc2ccc3c(c2)N(C)CCN(C)C3)o1,Percent Effect,"30 µM, 30.03 µM",-2.445%
CCN1CCOCC2(CCCN(C(=O)c3ccccc3F)C2)C1.O=C(O)C(F)(F)F (stereo unspecified),Percent Effect,"30.3 µM, […]",-73.72%
CO[C@H]1CC[C@H]2[C@H]1OCCN2Cc1ccc(F)c(F)c1.O=C(O)C(F)(F)F,Percent Effect,"30.3 µM, […]",-36.53%
CCN1CC2(CC1=O)CN(Cc1cnn(C)c1)CCN(C(=O)N(C)C)C2.O=C(O)C(F)(F)F (stereo unspecified),Percent Effect,"30 µM, 30.03 µM",-27.29%
CC(=O)NCC1CCN(C(=O)c2c(C)[nH]c3ccc(Cl)cc23)CC1,Percent Effect,"30.3 µM, […]",4.898%
C[C@@H](CO)Nc1nccc(-c2cnc3sc(Cl)cn3c2=O)n1,Percent Effect,"30.3 µM, […]",8.201%
CCc1nc(C)c(C(=O)NCC2COc3cc(OC)ccc3C2)o1 (stereo unspecified),Percent Effect,"30 µM, 30.03 µM",22.43%
O=C1CCCCN1CCc1nc(-c2cccnn2)no1,Percent Effect,"30 µM, 30.03 µM",-7.651%
CC(C)CNC(=O)[C@H]1C[C@@H]2CN(C(=O)NCCc3ccccc3)C[C@H]1O2,Percent Effect,"30 µM, 30.03 µM",5.175%
O=S1(=O)CCC(S(=O)(=O)c2cccc(S(=O)(=O)N3CCOCC3)c2)C1 (stereo unspecified),Percent Effect,"30 µM, 30.03 µM",-4.748%
Fc1ccccc1CN1CCC[C@@H](Cn2nnc(-c3cccs3)n2)C1,Percent Effect,"30.3 µM, […]",-5.522%
Fc1cccc(CN2CCC[C@H](Cn3nnc(-c4ccccn4)n3)C2)c1,Percent Effect,"30.3 µM, […]",-22.29%
Fc1ccccc1CN1CCC[C@H](Cn2nnc(-c3cccs3)n2)C1,Percent Effect,"30.3 µM, […]",82.08%
COc1cccc(CN2CCCC3(CCN(C(=O)N4CCCC4)C3)C2)c1.O=C(O)C(F)(F)F (stereo unspecified),Percent Effect,"30.3 µM, […]",-29.29%
COCCC1(C(=O)O)CCCN(C(=O)c2cc(Cl)ccc2F)C1 (stereo unspecified),Percent Effect,"30.3 µM, […]",-11.98%
COc1ccc(-n2cnnc2SCC(=O)NC(C)C)cn1,Percent Effect,"30 µM, 30.03 µM",21.81%
COc1ccc(-n2cnnc2SCC(=O)N(C)C(C)C)cn1,Percent Effect,"30 µM, 30.03 µM",19.1%
CCC(C)Sc1nncn1-c1ccc(OC)nc1 (stereo unspecified),Percent Effect,"30 µM, 30.03 µM",74.74%
CCOC(=O)[C@]12CCCN(Cc3cccs3)C[C@H]1CN(C(C)=O)C2.O=C(O)C(F)(F)F,Percent Effect,"30.3 µM, […]",-10.51%
